Screening results deposited in PubChem BioAssay by several laboratories.
Only some compounds are listed: those with a hit (about 4% of all), similar ones and a draw of the others.
Mtb betalactam = beta-lactam sensitization of Mtb H37Rv; inhibition, % at 25 µM; 330,000 compounds, 0.27% hits; AID 434955; M. tuberculosis H37Rv growth with meropenem, percent inhibition; call rule not given here;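 also: growth measured after seven days incubation then overnight dye step; 0% = bacteria only wells and 100% = bacteria with antibiotic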
GDH-TPI inh = inhibits GDH-TPI coupling enzymes, artifact for Mtb FBA screen; GDH-TPI coupled enzyme counterscreen, NADH absorbance; inhibition, % at 4.8 µM; 360,000 compounds, 1.2% hits; in the data active = inhibition above about 30%;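 also: 0% = DMSO wells and 100% = wells lacking the enzyme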
RecA splice inh = Mtb RecA intein splicing inhibition; P9WHJ3; cell-free RecA intein splicing, fluorescence; inhibition, % (concentration not given with the values); 290,000 compounds, 0.75% hits; AID 2221; in the data active = inhibition above about 30%;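 also: 0% = vehicle wells and 100% = reference inhibitor control wells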
Mtb UGM inh = inhibitors of M. tuberculosis UDP-galactopyranose mutase. P9WIQ1. purified UGM, fluorescence polarization probe displacement. inhibition, % at 10 µM. 320,000 compounds, 0.06% hits; in the data active = inhibition above about 10%, passing the limit was not always enough
Target sequence (P9WIQ1 whole entry, looked up): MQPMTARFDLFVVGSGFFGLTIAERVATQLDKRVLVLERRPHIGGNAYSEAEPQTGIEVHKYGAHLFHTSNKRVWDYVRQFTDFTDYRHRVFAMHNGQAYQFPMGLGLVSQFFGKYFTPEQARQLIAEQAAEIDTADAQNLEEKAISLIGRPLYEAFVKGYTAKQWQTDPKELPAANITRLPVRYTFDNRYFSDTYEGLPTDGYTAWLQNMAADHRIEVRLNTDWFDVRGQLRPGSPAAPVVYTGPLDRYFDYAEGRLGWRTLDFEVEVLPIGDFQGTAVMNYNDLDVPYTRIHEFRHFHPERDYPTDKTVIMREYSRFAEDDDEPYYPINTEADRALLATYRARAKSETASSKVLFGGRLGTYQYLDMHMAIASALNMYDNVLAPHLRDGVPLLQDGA
Mtb FBA inh = Mtb fructose-bisphosphate aldolase inhibition | P9WQA3 | purified M. tuberculosis FBA, fluorescence read-out | inhibition, % at 1 µM | 360,000 compounds, 2.3% hits | AID 588726; in the data active = inhibition above about 27%;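 also: 0% = vehicle and 100% = reference inhibitor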
Rv3671c protease = inhibitors of M. tuberculosis serine protease Rv3671c | inhibition, % at 5.96 µM | 320,000 compounds, 0.048% hits | AID 2606; in the data active = inhibition above about 38%;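 also: extracellular domain of Rv3671c used as enzyme; 0% = enzyme with DMSO and 100% = no enzyme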
Starred values were filed as active, the others as inactive; i = inactive; ? = inconclusive; · = not tested or not shown; + = active, no number.

SMILES	Mtb betalactam	GDH-TPI inh	RecA splice inh	Mtb UGM inh	Mtb FBA inh	Rv3671c protease
Nc1nc2nc(-c3cccs3)cc(C(F)(F)F)n2n1	-3.4	9.0	i	-0.7	+	3.1
Cc1cc(=O)oc2cc(O)cc(OCc3ccccc3)c12	·	31.0*	·	·	+	·
COc1cc(C=NNC(=O)c2ccc(NS(=O)(=O)c3cccs3)cc2)cc(Br)c1O	3.3	52.0*	·	0.1	1.1	2.1
Cc1ccn2cc(-c3cccc(S(=O)(=O)N4CCCCC4)c3)nc2c1	5.5	-2.4	1.8	2.4	4.3	-6.1
Cc1cc(C)c(S(=O)(=O)NC(CC(=O)O)c2cccc([N+](=O)[O-])c2)c(C)c1 (centres undefined)	-10.5	-3.5	-1.8	2.4	1.0	7.8
CCOC(=O)c1cccc(NC(=O)CCc2nnc3ccc(N4CCCCC4)nn23)c1	-3.5	11.2	-4.3	-0.1	+	-5.9
Cc1cc(=O)[nH]c2c(C)c(N)ccc12	7.2	7.7	-3.0	3.7	+	-1.4
Oc1ccc(C[C@H]2CNCCN2CCc2cccc3ccccc23)cc1	-5.9	6.7	-1.3	3.1	1.2	-1.5
O=C(c1cnn2c(C(F)(F)F)cc(-c3cccs3)nc12)N1CCCC1	-1.7	7.5	-47.9	4.4	7.0	-5.9
CCN(CC)c1ncnc2c1ncn2[C@H]1CN(C2CCCC2)C[C@@H](CO)O1	·	8.0	·	·	2.9	·
CCCCN1C(=O)N(c2nnc(C(C)(C)C)s2)C(O)C1c1ccc(C)cc1 (centres undefined)	4.8	-5.7	6.7	0.8	1.2	3.3
Cc1ccc(/C=C2/SC(=Nc3ccc(F)cc3)NC2=O)s1	-1.9	-0.4	-0.9	3.3	2.9	5.8
O=C(Nc1ccc(-c2nc3ncccc3o2)cc1)c1ccc(Br)o1	-5.2	57.0*	-4.9	10.0	14.3	-48.5
Cc1ccc2nc(-c3cccnc3)oc2c1	1.9	-5.5	-3.0	1.1	41.4*	-2.0
O=C(NCCCN1CCOCC1)c1cc(-c2ccccc2)nc2ccccc12	-1.9	8.3	-2.4	-1.0	2.2	1.6
O=C(COC(=O)CN1C(=O)NC2(CCCC2)C1=O)NCc1ccc(Cl)cc1Cl	-8.3	9.7	·	11.2*	4.4	-1.2
O=C1OCCN1C(=O)[C@H]1[C@H](c2ccc(Cl)cc2)C(c2ccccc2)=NN1c1ccc(Br)cc1	·	9.1	·	·	33.9*	·
Cc1ccc(/C=N/Nc2cc(C)nc(N3CCOCC3)n2)cc1	0.1	31.3*	-3.4	-1.5	-2.2	11.2
CCCCC[C@H](O)/C=C/[C@@H]1[C@@H](C/C=C\CCCC(=O)OC)[C@@H](O)C[C@H]1O	7.4	-4.7	40.6*	-4.7	-0.4	7.0
O=c1[nH]c2cc(O)ccc2c2ccccc12	·	14.7	·	·	16.9	·
O=C1CC(N2CCN(c3ccc(C(=O)c4ccc(F)cc4)cc3)CC2)C(=O)N1 (centres undefined)	4.0	47.6*	-0.8	-0.3	1.9	-4.7
COc1cc(OC)c(OC)cc1/C=N/NC(=S)NCCN1CCOCC1	-4.0	23.7	-2.5	-1.8	14.3	5.3
O=[N+]([O-])c1ccc(O)c(/C=N/Nc2ccc(Cl)nn2)c1	13.2	33.4*	·	-1.3	-0.6	6.8
COc1ccc(C(=O)N/C(=C\c2ccc(-c3cccc([N+](=O)[O-])c3)o2)C(=O)NCCCN2CCOCC2)cc1	·	47.3*	·	·	-3.1	·
CCN(CC)c1ccc(N=Cc2ccc(N(CC)CC)cc2O)cc1	61.5	14.1	-2.0	0.9	-5.0	-19.4
SMILES	Mtb betalactam	GDH-TPI inh	RecA splice inh	Mtb UGM inh	Mtb FBA inh	Rv3671c protease
COc1ccc(-c2c(C)c3ccc(O)cc3oc2=O)cc1	8.5	22.6	-51.1	0.2	+	2.2
CCOc1cc(/C=N/N=C2/NC(=O)C(CC(=O)O)S2)ccc1OCc1ccc(Cl)cc1Cl (centres undefined)	3.3	27.9	7.9	-0.9	0.1	-23.1
CCOc1ccccc1-c1nc2c(C(C)(C)C)nn(C)c2c(=O)[nH]1	-8.0	·	0.8	0.9	·	-7.9
COc1cccc(/C=N/Nc2ccnc(=O)[nH]2)c1O	50.4	35.7*	-2.4	-0.7	-1.7	-1.9
COCCN1C=C(C(=O)OC)C(c2ccccc2C(F)(F)F)C(C(=O)OC)=C1	?	9.0	-94.5	1.3	154.9*	5.2
Cc1cccc(C)c1NC(=O)COc1ccc2c(C)c(Cc3ccccc3)c(=O)oc2c1C	3.4	0.0	0.2	0.0	1.2	2.6
COc1ccccc1NCCC(=O)OCC(=O)Nc1cccc(S(=O)(=O)N(C)C)c1	-5.4	4.6	·	-1.5	-1.4	-0.4
O=C(O)c1cccc(Cn2c(Cl)c(/C=N/NC(=O)c3ccco3)sc2=O)c1	-9.6	46.5*	2.5	0.1	-1.7	-5.5
Nc1ccc2nonc2c1[N+](=O)[O-]	-5.8	-2.8	·	23.1*	-5.7	-2.6
O=C(CC(=O)c1ccccc1)c1ccccc1	·	23.8	·	·	5.7	·
CC(/C=C/c1ccc2c(c1)OCO2)=N/NC(=O)c1ccncc1	99.1	47.5*	-0.4	0.4	-3.4	2.4
Cc1cc(=O)oc2c3c(cc(OCC(=O)NCc4ccco4)c12)OC(C)(C)CC3	-3.6	13.2	0.6	-2.7	+	-0.4
Cc1cc(N/N=C/c2ccc(O)cc2O)nc(N2CCOCC2)n1	5.0	69.1*	-2.9	-2.2	-7.7	3.2
CCOc1cc(/C=N/NC(=O)c2ccc3c(c2)OCCO3)cc(Br)c1O	8.3	40.6*	-0.9	-0.2	4.7	-1.4
CC(C)c1ccc2oc3nc(N)c(C(=O)O)cc3c(=O)c2c1	·	·	-0.7	2.1	·	5.1
CC(C)c1cc(NCCOCCO)n2c(nc3ccccc32)c1C#N	4.0	-1.1	-91.3	-3.1	+	4.4
COc1ccc(CNC(=S)NCc2ccc(F)cc2)cc1OC	-13.9	2.0	3.8	-1.2	-1.2	6.8
O=c1c2ccccc2nc2n1CCCCN2	-6.2	2.6	1.4	-0.3	68.4*	6.8
CCC1CCCCN1S(=O)(=O)c1ccc(NC(=O)c2ccncc2)cc1 (centres undefined)	-3.7	0.3	1.1	0.1	-2.0	-4.5
C=CCNC(=O)COC(=O)c1ccc(Sc2nncn2C)c([N+](=O)[O-])c1	7.7	4.8	-6.7	3.8	6.4	-0.7
COc1cc2c3nnc(-c4ccc(F)cc4)c-3cn(Cc3cccc(F)c3)c2cc1OC	-2.1	12.4	-55.1	7.9	46.0*	-14.2
COc1ccc(/C=C2\CCn3c2nc2cc(C(=O)O)ccc2c3=O)cc1O	5.0	50.7*	-1.3	·	-4.1	-9.8
CCCCNc1c(N)n(CCC)c(=O)[nH]c1=O	4.7	-2.2	-4.2	3.4	-7.7	-1.4
COC(=O)c1cn(C)c2ccc(S(=O)(=O)N3CCCCC3)cc2c1=O	·	40.5*	0.4	·	5.3	·
O=c1[nH]c2ccc(Cl)cc2c(O)c1-c1ccccc1	83.2	-4.2	-1.6	3.7	34.4*	0.2
COc1ccc(CCN(C)CCC(=O)Nc2ccc(C)cc2)cc1OC	2.2	-2.3	-1.0	-1.6	-1.8	4.1
